Compound activity deposited in PubChem BioAssay by Broad Institute.
T cruzi growth-1 = blocks T. cruzi growth in NIH3T3 culture. T. cruzi beta-gal in NIH3T3, GalScreen luminescence, 90 h. inhibition, % at 8.34 µM. hit rate 5.9% among 77,000. AID 624255;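 active = mean inhibition above about 93%, with at least 55% of replicates each passing it, limit read from the data, passing the limit was not always enough; inconclusive = only one of those two conditions holds; inactive = neither condition holds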
Pf Dd2 inh = blocks growth of Plasmodium falciparum Dd2 parasites; P. falciparum Dd2 growth, SYBR Green, 72 h; hits give low values; activity change, % at 10 µM; hit rate 2.3% among 94,000; in the data active = activity change below about -80%; inconclusive = no clear call, values can overlap the other calls
C diff HTS = inhibitors of Clostridium difficile growth. Clostridium difficile clinical isolate growth, OD600, 24 h; hits give low values. growth activity, negative = inhibition, % at 16 µg/mL (by protocol). hit rate 0.25% among 86,000;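 active = mean growth activity at or below -80% and every replicate also at or below -80%; inconclusive = mean at or below -80% but some replicate above -80%; inactive = mean growth activity above -80%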
T cruzi growth-2 = inhibitors of T. cruzi proliferation; shares compounds with T cruzi growth-1; T. cruzi beta-gal in NIH3T3, GalScreen luminescence, 90 h; inhibition, % at 8.35 µM; hit rate 72% among 5,600; AID 651739;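 active = mean replicate inhibition above about 95% and at least 55% of replicates individually reaching it, limit read from the data; inconclusive = only one of the two criteria is met; inactive = neither criterion is met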
T cruzi growth-3 = blocks T. cruzi growth in NIH3T3 host cells | AID 651740 | T. cruzi beta-gal in NIH3T3, GalScreen luminescence, 90 h | hit rate 21% among 5,600 | shares compounds with T cruzi growth-1 | inhibition, % at 2.09 µM;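 active = mean inhibition above about 95%, with at least 55% of replicates also reaching it, limit read from the data; inconclusive = meets just one of the two conditions; inactive = meets neither condition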
3T3 cytotox = kills mouse NIH/3T3 fibroblasts | shares compounds with T cruzi growth-1 | NIH/3T3 viability, CellTiter-Glo ATP luminescence, 90 h | cytotoxicity (signal decrease), % at 8.35 µM | hit rate 14% among 5,600 | AID 651742;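 active = mean signal decrease across replicates above about 35% based on untreated-well scatter, with enough replicates individually passing, limit read from the data; inconclusive = no rule stated though some were filed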
NIH3T3 tox 2 = kills mouse NIH/3T3 fibroblasts; shares compounds with T cruzi growth-1; NIH/3T3 viability, CellTiter-Glo ATP luminescence, 90 h; inhibition, % at 24.9 µM; hit rate 56% among 5,600;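 active = mean loss of cell viability signal at or above a set limit, and enough replicates individually reaching it; inconclusive = meets only the mean limit or only the replicate share; inactive = meets neither condition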
A number is an active result; . = inactive; ? = inconclusive; / = not tested or not shown. Hits are enriched below; roughly 6.7% of the tested compounds scored in any of these assays.

SMILES	T cruzi growth-1	Pf Dd2 inh	C diff HTS	T cruzi growth-2	T cruzi growth-3	3T3 cytotox	NIH3T3 tox 2
C[C@@H]1CCCCO[C@@H](CN(C)Cc2ccncc2)[C@H](C)CN([C@@H](C)CO)C(=O)c2cc(NS(C)(=O)=O)ccc2O1	.	.	.	/	/	/	/
OC[C@H]1[C@@H](c2ccc(-c3ccc(F)cc3)cc2)[C@H]2CN(Cc3ccncc3)CCCCN21	.	.	.	/	/	/	/
COc1ccc(S(=O)(=O)Nc2ccc3c(c2)C(=O)N([C@@H](C)CO)C[C@H](C)[C@H](CN(C)S(=O)(=O)c2ccc(OC)cc2)OCCCC[C@@H](C)O3)cc1	93.0	.	.	105.8	.	.	.
CCC(=O)N1CC[C@@H]2[C@H]1c1cc(-c3cccc(OC)c3)ccc1N(C)[C@H]2CO	.	.	.	/	/	/	/
COCC#Cc1ccc2c(c1)O[C@H](CN(C)S(=O)(=O)c1cccc(OC)c1)[C@@H](C)CN([C@@H](C)CO)S2(=O)=O	.	.	.	/	/	/	/
CO[C@@H](CN(C)Cc1cc(F)ccc1F)[C@H](C)CN([C@H](C)CO)S(=O)(=O)c1ccc(C)cc1	.	.	/	/	/	/	/
C/C=C/c1ccc2c(c1)O[C@H](CN(C)Cc1cccnc1)[C@H](C)CN([C@H](C)CO)S2(=O)=O	.	.	.	/	/	/	/
COCC(=O)N(C)C[C@H]1Oc2ncc(C#Cc3ccc(OC)cc3)cc2C(=O)N([C@H](C)CO)C[C@H]1C	.	.	.	/	/	/	/
C[C@@H]1CN([C@@H](C)CO)C(=O)c2cc(-c3ccc(F)cc3)cnc2O[C@@H]1CN(C)C(=O)Nc1ccc(F)cc1	.	.	.	/	/	/	/
C[C@@H]1CCCCO[C@@H](CN(C)Cc2ccc3c(c2)OCO3)[C@H](C)CN([C@H](C)CO)C(=O)c2cc(NC(=O)Nc3ccc(C(F)(F)F)cc3)ccc2O1	119.3	.	-94.8	101.8	109.8	.	104.2
COc1ccc(S(=O)(=O)Nc2ccc3c(c2)C(=O)N([C@H](C)CO)C[C@H](C)[C@@H](CN(C)C(=O)Nc2ccc(C(F)(F)F)cc2)OCCCC[C@@H](C)O3)cc1	108	.	.	99	.	.	.
CN(C)CC(=O)N1CCCCN2[C@H](CO)[C@H](c3ccc(/C=C/c4ccccc4)cc3)[C@@H]2C1	101	.	.	112	110	89	104
COc1ccc(NC(=O)Nc2ccc3c(c2)C(=O)N([C@@H](C)CO)C[C@@H](C)[C@@H](CN(C)C(=O)Nc2cccc4ccccc24)OCCCC[C@@H](C)O3)cc1	?	.	.	103	.	.	.
COc1cccc(-c2ccc3c(c2)O[C@@H](CN(C)C(=O)C2CCC2)[C@H](C)CN([C@@H](C)CO)S3(=O)=O)c1	109.9	.	.	97.4	?	.	27.0
COc1cccc(S(=O)(=O)N[C@@H]2CC[C@@H](CCNC(=O)Nc3cc(F)ccc3F)O[C@@H]2CO)c1	.	.	.	/	/	/	/
CN1c2ccc(-c3cccc(F)c3)cc2[C@@H]2[C@@H](CCN2S(=O)(=O)c2cccc(F)c2)[C@@H]1CO	102	.	.	98	.	59	105
C[C@H](CO)N1C[C@H](C)[C@H](CN(C)S(=O)(=O)c2cn(C)cn2)Oc2c(NC(=O)c3nc4ccccc4s3)cccc2C1=O	.	.	/	/	/	/	/
CCNC(=O)Nc1ccc2c(c1)C(=O)N(C)[C@H]1CC[C@@H](CC(=O)NCC3CCCCC3)O[C@H]1CO2	.	.	.	/	/	/	/
CCCNC(=O)C[C@@H]1CC[C@H]2[C@@H](COc3ccc(NC(=O)CCC)cc3C(=O)N2C)O1	.	.	.	/	/	/	/
CN1CCN(C(=O)C[C@@H]2C=C[C@@H](NC(=O)Nc3ccccc3F)[C@H](CO)O2)CC1	.	.	/	/	/	/	/
CN(C)C(=O)C[C@@H]1C[C@@H]2c3cc(NC(=O)C4CCC4)ccc3O[C@@H]2[C@@H](CO)O1	.	.	.	/	/	/	/
CS(=O)(=O)Nc1ccc2c(c1)[C@@H]1C[C@@H](CC(=O)NCc3ccncc3)O[C@@H](CO)[C@@H]1O2	.	.	.	/	/	/	/
C[C@@H]1CN([C@H](C)CO)S(=O)(=O)c2ccc(C#Cc3ccccc3F)cc2O[C@@H]1CN(C)C(=O)Cc1ccccc1	120.9	.	.	96.5	99.0	.	101.6
COc1ccc2c3c([nH]c2c1)[C@H](CO)N(Cc1ccccc1)CC31CCN(S(=O)(=O)c2ccc(C)cc2)CC1	/	.	.	/	/	/	/
Cc1ccc(S(=O)(=O)Nc2ccc3c(c2)C(=O)N([C@H](C)CO)C[C@H](C)[C@@H](CN(C)C(=O)Nc2ccc(C(F)(F)F)cc2)OCCCC[C@H](C)O3)cc1	109	.	.	105	113	.	.
SMILES	T cruzi growth-1	Pf Dd2 inh	C diff HTS	T cruzi growth-2	T cruzi growth-3	3T3 cytotox	NIH3T3 tox 2
O=C(C1CCC1)N1CCCCN2[C@@H](CO)[C@H](c3ccc(C#CC4CCCC4)cc3)[C@@H]2C1	98	.	.	104	.	40	105
COc1ccc(C#Cc2ccc3c(c2)[C@@H]2[C@@H](CCN2C(C)=O)[C@H](CO)N3C)cc1	.	.	.	/	/	/	/
C[C@@H]1CN([C@@H](C)CO)C(=O)Cc2cc(NC(=O)c3ccncc3)ccc2O[C@H]1CN(C)Cc1ccc(Oc2ccccc2)cc1	105	.	.	105	.	.	103
C/C=C/c1ccc([C@@H]2[C@@H](CO)N(C(=O)CN(C)C)C23CN(C(=O)C2CCCCC2)C3)cc1	/	.	.	/	/	/	/
C[C@H](CO)N1C[C@H](C)[C@@H](CN(C)Cc2ccc(Oc3ccccc3)cc2)Oc2ccc(NC(=O)Nc3ccc(C(F)(F)F)cc3)cc2C1=O	.	.	/	/	/	/	/
O=C(C[C@@H]1C[C@H]2c3cc(NC(=O)c4cccnc4)ccc3O[C@H]2[C@@H](CO)O1)NCCc1ccccc1	.	.	.	/	/	/	/
C[C@H](CO)N1C[C@H](C)[C@H](CN(C)S(=O)(=O)c2ccc(Cl)cc2)OCCCC[C@H](C)Oc2ccc(NS(=O)(=O)c3ccccc3)cc2C1=O	?	.	.	99	.	.	.
C[C@H](CO)N1C[C@H](C)[C@H](CN(C)C(=O)Cc2ccccc2)Oc2cc(C#Cc3ccccc3F)ccc2S1(=O)=O	126.6	.	.	95.2	.	.	?
C[C@@H]1CN([C@@H](C)CO)S(=O)(=O)c2ccc(/C=C/c3ccccc3)cc2O[C@H]1CN(C)C(=O)Nc1cccc(F)c1	127	.	.	95	97	49	80
CC(C)C#Cc1ccc([C@@H]2[C@@H](C#N)N(C(=O)C3CCC3)[C@@H]2CO)cc1	.	.	.	/	/	/	/
O=S(=O)(N[C@H]1CC[C@H](CCn2cc(-c3cccnc3)nn2)O[C@H]1CO)c1ccccc1	.	.	.	/	/	/	/
C[C@@H]1CCCCO[C@@H](CN(C)C(=O)c2ccncc2)[C@@H](C)CN([C@H](C)CO)C(=O)c2cc(NC(=O)c3ccccc3)ccc2O1	.	.	.	/	/	/	/
